Assay results from PubChem BioAssay (NCATS).
Inconclusive results are not listed. Active and inactive are the calls of the source. The call rests on the fitted dose curve; in most records, active means well fitted curve in the direction sought with a large enough effect; inconclusive means small, poorly fitted or top-dose-only effect, or another doubt; inactive means no such curve, though single readings can be large; an effect the other way counts as inactive or inconclusive.

What was measured:
[1] = NS1 protein of Zika virus - qHTS assay to identify small molecule inhibitors in human HEK 293 cells (AID 1347053); further: series mostly up to about 46 µM; nearly all actives have a fitted effect of over 55% in size
Outline: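 HEK 293 cells pretreated with compound for 1 h, then infected with ZIKV MR766 (MOI 0.5) for 24 h at 37 C. NS1 detected by TR-FRET with two anti-NS1 antibodies; normalized to uninfected (0%) and infected (100%) wells.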

[2] = qHTS of pediatric cancer cell lines to identify multiple opportunities for drug repurposing: Primary screen for TC32 cells (AID 1347089); further: nearly all actives have a fitted effect of over 60% in size
Outline: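 Measured quantity: luminescence from CellTiter-Glo, reflecting metabolically active TC32 cells following 48 h of compound. Curves came straight from multi-point titrations, with 8 or 11 points in primary and 11 in confirmatory screening.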

[3] = qHTS of pediatric cancer cell lines to identify multiple opportunities for drug repurposing: Primary screen for DAOY cells (AID 1347090); further: series mostly up to about 46 µM; nearly all actives have a fitted effect of over 55% in size
Outline: (§1)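 Cell viability, CellTiter-Glo luminescence; 500-1,000 cells/well, 8- or 11-point titration, 48 h compound exposure at 37 degrees C, 5% CO2. Controls: DMSO neutral, bortezomib 2.3 µM final as positive.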

[4] = qHTS of pediatric cancer cell lines to identify multiple opportunities for drug repurposing: Primary screen for SJ-GBM2 cells (AID 1347091)
Outline: as §1

[5] = qHTS of pediatric cancer cell lines to identify multiple opportunities for drug repurposing: Primary screen for A673 cells (AID 1347092); further: nearly all actives have a fitted effect of over 45% in size
Outline: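 Cells are plated, rested 5 h, dosed by pintool, incubated 48 h, then lysed with CellTiter-Glo and read by luminescence. DMSO is the neutral control; bortezomib at 2.3 uM final is the positive control.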

Measured: Potency

CC1(C)OC(=O)Nc2ccc(Br)cc21
inactive: [1] | [2] | [3] | [4] | [5]

CC(C)C(=O)OCc1cccc(OC(=O)[C@@H]2N3C(=O)[C@@H](NC(=O)Cc4ccccc4)[C@H]3SC2(C)C)c1
inactive: [1] | [2] | [3] | [4] | [5]

C[C@@H](C1=C(CCN(C)C)Cc2ccccc21)c1ccccn1
inactive: [1] | [2] | [3] | [4] | [5]

Cc1c(N)cccc1C(F)(F)F
inactive: [1] | [2] | [3] | [4] | [5]

O=C(OCCN1CCOCC1)c1cccnc1Nc1cccc(C(F)(F)F)c1
inactive: [1] | [2] | [3] | [4] | [5]

CN1CCCN=C1/C=C/c1cccs1
inactive: [1] | [2] | [3] | [4] | [5]

O=C(O)Cn1c(=O)n(Cc2ccc(Br)cc2F)c(=O)c2ccc(Cl)cc21
inactive: [1] | [2] | [3] | [4] | [5]

CCOC(=O)O[C@]1(C(=O)OCCl)CC[C@H]2[C@@H]3CCC4=CC(=O)C=C[C@]4(C)[C@H]3[C@@H](O)C[C@@]21C
inactive: [1] | [2] | [3] | [4] | [5]

CCOC(=O)C(=O)CCCCCCl
inactive: [1] | [2] | [3] | [4] | [5]

O=[N+]([O-])c1cncn1CCN1CCOCC1
inactive: [1] | [2] | [3] | [4] | [5]

Cc1c(F)cc2c(=O)c(C(=O)O)cn3c2c1CCC3C (configuration not stated)
inactive: [1] | [2] | [3] | [4] | [5]

Cc1cc(O)c2c(O)c3c(O)cccc3cc2c1
inactive: [1] | [2] | [3] | [4] | [5]

CCN(CC)C(=O)C1CN2CCc3cc(OC)c(OC)cc3C2CC1OC(C)=O (configuration not stated)
inactive: [1] | [2] | [3] | [4] | [5]

CN(C)CCN1CCN(c2cccc(Cl)c2)C1=O
inactive: [1] | [2] | [3] | [4] | [5]

CCN(CC)CCN
inactive: [1] | [2] | [3] | [4] | [5]

CC(=O)c1ccc(O)c(C(N)=O)c1
inactive: [1] | [2] | [3] | [4] | [5]

O=C(CCCl)NCCc1ccccc1
inactive: [1] | [2] | [3] | [4] | [5]

COCCOCC(OC)OC
inactive: [1] | [2] | [3] | [4] | [5]

CCOC(=O)C(O)c1ccccc1 (configuration not stated)
inactive: [1] | [2] | [3] | [4] | [5]

CCCCC(CC)CNC(=O)CC(C)OC(=O)CCC(=O)O (configuration not stated)
inactive: [1] | [2] | [3] | [4] | [5]

CC(CC(C#N)(c1ccccc1)C(C)C)N(C)C (configuration not stated)
inactive: [1] | [2] | [3] | [4] | [5]

C=CCOc1cc(Cl)ccc1C(=O)NCCN(CC)CC
inactive: [1] | [2] | [3] | [4] | [5]

CCOC(=O)C(=O)c1csc(NC=O)n1
inactive: [1] | [2] | [3] | [4] | [5]

CCN1CCN(c2cc(-c3ccc(F)cc3)c3c(n2)CCCCCC3)CC1
inactive: [1] | [2] | [3] | [5]

Cc1ccc2c(Cl)cc(Cl)c(O)c2n1
inactive: [1] | [2] | [3] | [4] | [5]

Cc1nc2n(c(=O)c1CCN1CCC(C(=O)c3ccc(F)cc3)CC1)CCS2
inactive: [1] | [2] | [3] | [4] | [5]

CCOC(=O)N1CCC(n2c(=O)[nH]c3cc(Cl)ccc32)CC1
inactive: [1] | [2] | [4]

COc1ccccc1N1CCN(CC(O)COc2cc(OC)c(OC)c(OC)c2)CC1 (configuration not stated)
inactive: [1] | [2] | [3] | [4] | [5]

COC(=O)c1cc(Cl)ccc1OC
inactive: [1] | [2] | [3] | [4] | [5]

CCCCCN(CCCOC)C(=O)C(CCC(=O)O)NC(=O)c1ccc(Cl)c(Cl)c1 (configuration not stated)
inactive: [1] | [2] | [3] | [4] | [5]

CCc1cc2cc(OC)c(OC)cc2c(Cc2ccccc2)n1
inactive: [1] | [2] | [3] | [5]

CCCCN(CCN(CCCC)C(=O)N1CCOCC1)C(=O)N1CCOCC1
inactive: [1] | [2] | [4]

CCC(C(=O)OCCN1CCOC(c2ccccc2)C1C)c1ccccc1 (configuration not stated)
inactive: [1] | [2] | [3] | [5]

c1ccc(C(O[C@H]2CCCN(CCc3ccc4c(c3)OCO4)C2)c2ccccc2)cc1
inactive: [1] | [2] | [3] | [5]
